The panel holds about 83,000 compounds, 20% with a hit somewhere; the sample as a whole holds those more often.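 Single-dose data. Exposure time 48 hours. Values below 10 considered active.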 A number with no mark means an inactive call. Calls of active or inactive are those of the source.
What was measured:
Assay in all cases: NCI-60 one-dose screen, 48 h (100 = growth as untreated, 0 = no growth, -100 = all killed)
Conditions in all cases: 10 µM unless noted
[1] = test system: RPMI-8226 leukemia
[2] = test system: OVCAR-8 ovarian
[3] = test system: OVCAR-5 ovarian
[4] = test system: OVCAR-4 ovarian
[5] = test system: SK-OV-3 ovarian
[6] = test system: IGROV1 ovarian
[7] = test system: OVCAR-3 ovarian
[8] = test system: HS 578T breast
[9] = test system: NCI/ADR-RES ovarian
[10] = test system: T-47D breast
[11] = test system: BT-549 breast
[12] = test system: MDA-MB-435 melanoma
[13] = test system: SW-620 colon
[14] = test system: MCF7 breast
[15] = test system: HCT-116 colon
[16] = test system: HCC-2998 colon
[17] = test system: KM12 colon

SMILES	growth [1]	growth [2]	growth [3] [%]	growth [4]	growth [5]	growth [6]	growth [7]	growth [8]	growth [9]	growth [10]	growth [11]	growth [12]	growth [13]	growth [14]	growth [15]	growth [16]	growth [17]
Cc1nnc(/N=C2\NC(=O)/C(=C/c3ccsc3)S2)s1	94%	104%	107	90.6%	89.5%	90.7%	93.3%	96.4%	94.8%	84.4%	94.6%	91.5%	98.8%	79%	83.6%	95.7%	84.7%
O=C1CCc2ccccc2N1	106%	105%	103	94.7%	108%	98.4%	102%	103%	101%	109%	107%	97.6%	102%	96.6%	101%	84.8%	96.6%
CCCCCOC(=O)c1ccccc1O	102%	107%	105	95.9%	92.2%	111%	102%	103%	110%	85.8%	93.4%	102%	105%	87.6%	98.9%	109%	105%
O=C(Nc1ccc(N=Cc2ccccc2O)cc1)NC1C=c2ccccc2=CC1 (stereo unspecified)	94%	95.9%	103	116%	103%	108%	99.1%	102%	101%	91.3%	86.6%	104%	105%	92.6%	104%	100%	103%
COc1cc([C@H](C)c2ccc3ccccc3c2)cc(OC)c1OC	15.9%	23.2%	62.1	40.6%	31%	36%	-19.7% (active)	30.2%	17.9%	42.2%	39.1%	0.308% (active)	28.5%	14.8%	6.72% (active)	26.5%	19.6%
Cc1cc(C)nc(NS(=O)(=O)c2ccc(Nc3ccc4c5c(n(CCCN(C)C)c(=O)c4c3)-c3ccccc3C5=O)cc2)n1	85.4%	74.4%	111	107%	96.1%	74.2%	83.7%	93.2%	98.6%	102%	91.8%	98.8%	54.2%	30.6%	56.4%	73.6%	71.6%
C#C[C@@]1(O)[C@@H](CO)O[C@@H](n2cc(Br)c3c(N)ncnc32)[C@@H]1O	0.406% (active)	-0.359% (active)	18.8	5.79% (active)	-8.02% (active)	-22.5% (active)	-25.5% (active)	-5.73% (active)	1.19% (active)	-20.1% (active)	-45.5% (active)	14.6%	-0.395% (active)	-18.4% (active)	3.16% (active)	-22% (active)	8.07% (active)
COc1cc(/C=C/C(=O)/C=C/c2cc3ccc(Cl)cc3n(Cc3ccccc3)c2=O)ccc1O	-18.8% (active)	5.61% (active)	19.4	25.8%	37.3%	3.2% (active)	-46.4% (active)	43.5%	15%	2.39% (active)	-19.2% (active)	-19.1% (active)	3.39% (active)	26.2%	-82.6% (active)	-73.8% (active)	-52.3% (active)
CN(C)CSc1nc2ccccc2s1	98.7%	104%	93.6	102%	84.7%	83.7%	99.9%	116%	102%	86.7%	81.1%	99.9%	104%	87.3%	89.7%	97.7%	98.3%
CCSc1ccc(C2C(Br)C(=O)N2c2cc(OC)c(OC)c(OC)c2)cc1 (stereo unspecified)	9.73% (active)	17.4%	31.1	38.3%	21.8%	29.1%	3.63% (active)	8.62% (active)	14%	67.4%	13.8%	-1.6% (active)	23%	13.2%	4.7% (active)	31.7%	17%
Nc1n[nH]c2cccc(C#Cc3cccc(NC(=O)c4cc(N5CCOCC5)cc(C(F)(F)F)c4)c3)c12	40.5%	45.5%	42.4	51.5%	35.1%	9.97% (active)	67.3%	40.5%	47%	28.3%	63.4%	45.8%	46.6%	46.6%	19.4%	31.3%	54.5%
Nc1ccc(C2=NN(C(=O)c3cc(-c4ccc(Cl)cc4)nc4ccccc34)C(c3ccc(Cl)cc3)C2)cc1 (stereo unspecified)	10.4%	32.1%	81.3	72.4%	31.7%	49.2%	8.07% (active)	41.8%	12.4%	38%	52.3%	-23.1% (active)	29.6%	14.8%	23%	62.9%	27.5%
COC(=O)CCc1cc(O)c2c(c1)[C@@H](C(=O)OC)[C@H](c1ccc(O)c(O)c1)O2	80.5%	90.6%	98.3	83%	97.4%	88.1%	27.5%	74.3%	87.8%	66%	51.7%	4.1% (active)	63.8%	23.7%	59.5%	94.9%	55.8%
Cc1nc(C)c(C)nc1C	104%	91.8%	115	114%	96.5%	108%	109%	85.6%	109%	92.5%	110%	108%	103%	101%	98.4%	95.6%	105%
O=C(O)CCNC1CCCCC1	96.3%	99.9%	86	103%	101%	105%	108%	96.6%	93.1%	104%	99.6%	117%	101%	87.5%	92.6%	86.4%	99.7%
O=C(O)c1cn(C2CC2)c2cc(N3CCN(Cc4nnc(Nc5ccccc5)o4)CC3)c(F)cc2c1=O	106%	108%	94	101%	108%	95.9%	101%	98%	107%	85.4%	98.8%	97.6%	106%	97.7%	91.6%	103%	96.7%
CC(=O)Nc1c(C(=O)Nc2ccccc2)sc2nc3c(cc12)C(OC(C)=O)CCC3 (stereo unspecified)	107%	105%	108	108%	46.6%	109%	104%	102%	88.4%	93.5%	83.6%	35.3%	97.4%	97.6%	104%	68.7%	80.2%
c1ccc2nc(N3CCOCC3)c(N3CCCCC3)nc2c1	96.9%	102%	105	97.6%	101%	107%	103%	96.9%	100%	75.9%	109%	106%	104%	93.8%	102%	103%	101%

Reference: PubChem BioAssay (NCI)
